In PubChem BioAssay:
The source made the active and inactive calls.

Columns and labels:
[1] = test system: PRMT1 (protein arginine N-methyltransferase 1); assay: PRMT1 binders on small-molecule microarrays, primary screen, biochemical, small-molecule microarray, 635 nm fluorescence (AID 1088); conditions: small-molecule microarray binding, higher = more signal;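 note: binding of Prmt1 protein to compounds spotted on small-molecule microarray slides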
[2] = yeast growth modulation, basal conditions, primary screen, YJM789 clinical isolate, OD600, 24 h (AID 1089);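 note: growth of clinical yeast isolate S. cerevisiae YJM 789 seeded 1000 cells per well; test concentration not given here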; conditions: S. cerevisiae YJM789 growth, higher = more signal, called active from +8 up or from −8 down
[3] = fission yeast growth modulation, primary screen, strain 972, OD600, 24 h, no modulator (AID 1090);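 note: basal condition with compound alone and no growth modifier present; test concentration not given here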; conditions: S. pombe 972 growth, higher = more signal, called active from +8 up or from −8 down
[4] = S. cerevisiae growth modulation with rapamycin, primary screen, strain BY4716, OD600, 96 h (AID 1091); conditions: higher = more signal, called active from +8 up or from −8 down; note: test concentration not given here
[5] = target: Torsin-1A-interacting protein 2 (Homo sapiens) (UniProt Q8NFQ8); assay: LULL1 binders on small-molecule microarray, primary screen, cell lysate, human LULL1 lysate, 635/667 nm fluorescence (AID 1092); conditions: hLULL1 lysate binding, 635 nm fluorescence, higher = more signal;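 note: probe is lysate of COS7 cells overexpressing human LULL1; score merges per-feature 667 nm fluorescence with signal-to-noise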
Torsin-1A-interacting protein 2 (Homo sapiens), sequence (Q8NFQ8 whole entry, looked up): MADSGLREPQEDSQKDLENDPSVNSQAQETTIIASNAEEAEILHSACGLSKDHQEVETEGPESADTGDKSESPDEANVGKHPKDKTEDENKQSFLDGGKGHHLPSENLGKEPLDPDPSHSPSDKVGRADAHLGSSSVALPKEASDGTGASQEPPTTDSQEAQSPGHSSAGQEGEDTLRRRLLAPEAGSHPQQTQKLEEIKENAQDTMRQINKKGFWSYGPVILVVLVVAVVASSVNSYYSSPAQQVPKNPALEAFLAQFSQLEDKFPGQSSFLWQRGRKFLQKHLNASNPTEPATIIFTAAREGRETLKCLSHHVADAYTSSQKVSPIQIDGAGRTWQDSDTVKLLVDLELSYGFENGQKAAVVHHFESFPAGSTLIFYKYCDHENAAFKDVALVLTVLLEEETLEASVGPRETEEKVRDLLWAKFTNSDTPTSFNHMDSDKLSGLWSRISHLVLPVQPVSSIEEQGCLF

[6] = E. coli growth modulation, two-sided OD650, primary screen, E. coli filamentation project, strain DRC41, 24 h (AID 1093); conditions: OD650, 24 h, higher = more signal, called active from +8 up or from −8 down;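 note: MC1000 strain lacking acrAB efflux and sulA so SOS filamentation is blocked; test concentration not given here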
[7] = small-molecule microarray binders of probe aLefty2, primary screen, biochemical, biotinylated probe, 635/667 nm fluorescence (AID 1094); conditions: higher = more signal;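 note: score merges spot fluorescence near 667 nm with spot signal-to-noise ratio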
[8] = test system: Noggin (protein binding on small-molecule microarray); assay: Noggin binders on small-molecule microarray, primary screen, biochemical, 635/667 nm fluorescence (AID 1095); conditions: 635 nm fluorescence, higher = more signal;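 note: score merges 667 nm feature fluorescence with signal to noise over triplicate slides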
[9] = target: Neurogenic locus notch homolog protein 3 (Homo sapiens) (UniProt Q9UM47); assay: NOTCH3 binders on small-molecule microarray, primary screen, biochemical, 635/667 nm fluorescence (AID 1096); conditions: NOTCH3 binding, 635 nm fluorescence, higher = more signal
Neurogenic locus notch homolog protein 3 (Homo sapiens), sequence (Q9UM47 whole entry, looked up): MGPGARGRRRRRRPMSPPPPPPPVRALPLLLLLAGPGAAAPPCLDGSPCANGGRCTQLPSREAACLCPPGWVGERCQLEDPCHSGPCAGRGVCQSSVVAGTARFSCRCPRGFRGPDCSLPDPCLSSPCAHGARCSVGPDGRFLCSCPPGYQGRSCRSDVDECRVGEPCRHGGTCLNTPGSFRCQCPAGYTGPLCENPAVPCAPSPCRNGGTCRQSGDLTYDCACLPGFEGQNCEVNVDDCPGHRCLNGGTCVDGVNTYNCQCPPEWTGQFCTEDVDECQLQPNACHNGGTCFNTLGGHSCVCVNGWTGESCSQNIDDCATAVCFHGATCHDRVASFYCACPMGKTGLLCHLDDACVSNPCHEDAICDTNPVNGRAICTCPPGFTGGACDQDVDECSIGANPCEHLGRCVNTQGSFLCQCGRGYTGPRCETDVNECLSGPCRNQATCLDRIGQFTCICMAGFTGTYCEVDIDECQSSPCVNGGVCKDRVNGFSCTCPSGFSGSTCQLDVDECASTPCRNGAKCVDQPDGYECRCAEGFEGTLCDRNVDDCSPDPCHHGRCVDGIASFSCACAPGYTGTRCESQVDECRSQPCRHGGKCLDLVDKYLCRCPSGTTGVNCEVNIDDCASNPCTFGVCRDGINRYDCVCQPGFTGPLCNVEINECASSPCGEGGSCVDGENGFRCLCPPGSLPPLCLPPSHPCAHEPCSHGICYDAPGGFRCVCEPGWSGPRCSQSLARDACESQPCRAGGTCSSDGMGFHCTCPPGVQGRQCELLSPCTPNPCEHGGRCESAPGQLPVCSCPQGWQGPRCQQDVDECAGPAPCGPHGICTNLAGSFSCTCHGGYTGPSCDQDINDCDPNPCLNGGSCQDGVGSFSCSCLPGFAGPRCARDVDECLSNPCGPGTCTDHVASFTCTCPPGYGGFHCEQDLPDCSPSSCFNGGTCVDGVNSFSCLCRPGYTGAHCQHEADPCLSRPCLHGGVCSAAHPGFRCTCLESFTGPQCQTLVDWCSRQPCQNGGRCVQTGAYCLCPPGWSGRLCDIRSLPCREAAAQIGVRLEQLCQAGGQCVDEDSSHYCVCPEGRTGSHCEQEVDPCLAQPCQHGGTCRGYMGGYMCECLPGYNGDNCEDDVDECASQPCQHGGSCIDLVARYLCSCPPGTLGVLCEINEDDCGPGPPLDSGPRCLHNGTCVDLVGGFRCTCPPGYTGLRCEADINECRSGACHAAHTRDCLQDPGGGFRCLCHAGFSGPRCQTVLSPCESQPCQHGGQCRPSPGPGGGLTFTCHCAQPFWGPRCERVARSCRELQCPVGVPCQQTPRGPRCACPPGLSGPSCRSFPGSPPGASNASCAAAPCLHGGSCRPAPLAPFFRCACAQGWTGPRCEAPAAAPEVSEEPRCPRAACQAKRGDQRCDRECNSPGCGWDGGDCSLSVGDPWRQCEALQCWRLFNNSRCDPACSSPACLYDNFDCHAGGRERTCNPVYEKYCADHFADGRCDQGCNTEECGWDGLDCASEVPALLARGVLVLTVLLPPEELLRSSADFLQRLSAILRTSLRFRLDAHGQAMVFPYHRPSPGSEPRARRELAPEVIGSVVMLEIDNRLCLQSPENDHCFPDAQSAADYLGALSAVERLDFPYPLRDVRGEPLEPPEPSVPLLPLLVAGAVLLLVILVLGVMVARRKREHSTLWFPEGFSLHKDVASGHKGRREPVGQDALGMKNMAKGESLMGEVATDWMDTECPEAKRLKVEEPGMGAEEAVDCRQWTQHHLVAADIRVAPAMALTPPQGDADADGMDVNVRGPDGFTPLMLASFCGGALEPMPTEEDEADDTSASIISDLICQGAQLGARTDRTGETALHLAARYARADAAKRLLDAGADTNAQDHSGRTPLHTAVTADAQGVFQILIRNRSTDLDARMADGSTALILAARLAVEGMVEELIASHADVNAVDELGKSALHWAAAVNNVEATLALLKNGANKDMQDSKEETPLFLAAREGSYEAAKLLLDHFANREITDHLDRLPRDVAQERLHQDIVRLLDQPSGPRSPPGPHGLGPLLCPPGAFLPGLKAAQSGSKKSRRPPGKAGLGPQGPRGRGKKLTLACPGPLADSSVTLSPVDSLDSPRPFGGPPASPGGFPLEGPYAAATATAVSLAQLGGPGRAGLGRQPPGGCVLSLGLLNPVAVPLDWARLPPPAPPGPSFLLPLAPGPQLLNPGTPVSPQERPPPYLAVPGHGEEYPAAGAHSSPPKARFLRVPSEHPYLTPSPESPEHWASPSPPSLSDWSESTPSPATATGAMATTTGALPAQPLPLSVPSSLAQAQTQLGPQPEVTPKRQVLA

[10] = small-molecule microarray binders of probe aEGFR, primary screen, biochemical, biotinylated probe, 635/667 nm fluorescence (AID 1097); conditions: higher = more signal;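 note: probe is a biotinylated anti-EGFR antibody binding compounds printed on slides; score combines fluorescence near 667 nm and signal to noise of each spot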
[11] = test system: Plasmodium falciparum Sir2 (PF13_0152, Sir2A); assay: pfSir2 binders on small-molecule microarrays, primary screen, biochemical, small-molecule microarray, 635 nm fluorescence (AID 1098); conditions: small-molecule microarray binding, fluorescence 635 nm; higher = more signal;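 note: score merges spot fluorescence intensity with its signal-to-noise ratio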
[12] = small-molecule microarray binders of probe aDKK1, primary screen, biochemical, biotinylated probe, 635/667 nm fluorescence (AID 1099); conditions: higher = more signal;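 note: score merges 667nm spot fluorescence with signal to noise across triplicate slides; reference of the scale not given here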
[13] = small-molecule microarray binders of probe aCHRDL2, primary screen, biochemical, biotinylated probe, 635/667 nm fluorescence (AID 1100); conditions: higher = more signal
[14] = splicing luciferase reporter signal modulators, primary screen, spliceosome inhibition project, cell-based, HEK293, splice +/- reporter (AID 1101); conditions: luminescence, 24 h, higher = more signal, called active from +8 up or from −8 down;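 note: HEK293 cells carrying a splicing-competent luciferase reporter gene; test concentration not given here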
[15] = target: Fibroblast growth factor 10 (Homo sapiens) (UniProt O15520); assay: FGF10 binders on small-molecule microarrays, primary screen, biochemical, small-molecule microarray, 635 nm fluorescence (AID 1102); conditions: FGF10 binding, fluorescence 635 nm, higher = more signal
Fibroblast growth factor 10 (Homo sapiens), sequence (O15520 whole entry, looked up): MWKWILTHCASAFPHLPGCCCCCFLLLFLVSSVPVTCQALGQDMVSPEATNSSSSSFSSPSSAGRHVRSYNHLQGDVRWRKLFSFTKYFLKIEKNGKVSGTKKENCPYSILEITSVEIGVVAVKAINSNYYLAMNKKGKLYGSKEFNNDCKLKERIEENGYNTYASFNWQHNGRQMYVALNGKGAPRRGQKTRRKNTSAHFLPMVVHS

[16] = test system: glycogen synthase kinase-3 (GSK3A per assay name; protocol says GSK3B); assay: GSK3 binders on small-molecule microarrays, primary screen, biochemical, small-molecule microarray, 635 nm fluorescence, GSK3A (AID 1103); conditions: small-molecule microarray binding, fluorescence 635 nm; higher = more signal; note: the record names both GSK3A and GSK3B
[17] = target: Epidermal growth factor receptor (Homo sapiens) (UniProt P00533); assay: EGFR binders on small-molecule microarrays, primary screen, biochemical, small-molecule microarray, 635 nm fluorescence (AID 1104); conditions: EGFR binding, higher = more signal;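 note: score merges 667 nm emission intensity with spot signal to noise over triplicate slides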
Epidermal growth factor receptor (Homo sapiens), sequence (P00533 whole entry, looked up): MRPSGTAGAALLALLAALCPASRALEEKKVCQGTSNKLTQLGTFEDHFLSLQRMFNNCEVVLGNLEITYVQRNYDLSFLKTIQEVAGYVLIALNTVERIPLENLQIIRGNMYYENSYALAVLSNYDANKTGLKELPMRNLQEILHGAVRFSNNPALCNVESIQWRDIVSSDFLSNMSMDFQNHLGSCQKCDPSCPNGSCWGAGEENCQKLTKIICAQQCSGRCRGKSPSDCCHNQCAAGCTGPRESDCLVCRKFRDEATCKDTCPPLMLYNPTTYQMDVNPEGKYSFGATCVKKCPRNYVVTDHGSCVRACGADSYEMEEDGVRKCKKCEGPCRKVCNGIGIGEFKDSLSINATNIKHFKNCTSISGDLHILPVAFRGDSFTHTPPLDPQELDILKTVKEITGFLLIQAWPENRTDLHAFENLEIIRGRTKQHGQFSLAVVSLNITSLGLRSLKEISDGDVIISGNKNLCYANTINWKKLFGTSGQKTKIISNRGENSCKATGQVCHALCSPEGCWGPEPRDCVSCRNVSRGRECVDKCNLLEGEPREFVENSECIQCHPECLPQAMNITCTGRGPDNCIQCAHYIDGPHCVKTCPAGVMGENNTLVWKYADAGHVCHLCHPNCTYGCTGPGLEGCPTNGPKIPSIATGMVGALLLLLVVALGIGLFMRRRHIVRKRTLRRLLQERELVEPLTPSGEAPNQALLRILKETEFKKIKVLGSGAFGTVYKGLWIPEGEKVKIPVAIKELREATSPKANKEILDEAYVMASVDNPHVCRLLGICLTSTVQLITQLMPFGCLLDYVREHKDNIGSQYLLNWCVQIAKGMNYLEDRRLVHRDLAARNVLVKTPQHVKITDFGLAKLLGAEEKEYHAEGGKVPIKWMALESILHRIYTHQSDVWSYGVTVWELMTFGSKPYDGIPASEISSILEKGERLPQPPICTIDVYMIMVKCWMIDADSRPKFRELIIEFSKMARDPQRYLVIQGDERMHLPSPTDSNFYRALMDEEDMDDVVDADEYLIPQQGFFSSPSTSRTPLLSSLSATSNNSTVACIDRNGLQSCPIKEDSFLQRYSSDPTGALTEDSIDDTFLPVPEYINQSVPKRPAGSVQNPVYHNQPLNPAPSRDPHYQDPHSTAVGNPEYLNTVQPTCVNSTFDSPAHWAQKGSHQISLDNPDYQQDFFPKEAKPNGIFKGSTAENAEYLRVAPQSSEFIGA

[18] = target: Follistatin-related protein 3 (Homo sapiens) (UniProt O95633); assay: FSTL3 binders on small-molecule microarrays, primary screen, biochemical, small-molecule microarray, 635 nm fluorescence (AID 1105); conditions: FSTL3 binding, higher = more signal;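 note: score merges emission near 667 nm and signal to noise per printed spot across three slides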
Follistatin-related protein 3 (Homo sapiens), sequence (O95633 whole entry, looked up): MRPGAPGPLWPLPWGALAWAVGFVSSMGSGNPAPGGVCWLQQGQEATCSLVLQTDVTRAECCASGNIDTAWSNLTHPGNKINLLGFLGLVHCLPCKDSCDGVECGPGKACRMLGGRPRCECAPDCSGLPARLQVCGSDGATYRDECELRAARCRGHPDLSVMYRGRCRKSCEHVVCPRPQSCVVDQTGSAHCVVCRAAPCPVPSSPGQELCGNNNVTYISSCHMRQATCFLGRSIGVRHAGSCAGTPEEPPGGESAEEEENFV

[19] = target: Dickkopf-related protein 1 (Homo sapiens) (UniProt O94907); assay: DKK1 binders on small-molecule microarrays, primary screen, biochemical, small-molecule microarray, 635 nm fluorescence scan (AID 1106); conditions: DKK1 binding, higher = more signal;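 note: score merges emission near 667 nm with signal to noise over three replicate slides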
Dickkopf-related protein 1 (Homo sapiens), sequence (O94907 whole entry, looked up): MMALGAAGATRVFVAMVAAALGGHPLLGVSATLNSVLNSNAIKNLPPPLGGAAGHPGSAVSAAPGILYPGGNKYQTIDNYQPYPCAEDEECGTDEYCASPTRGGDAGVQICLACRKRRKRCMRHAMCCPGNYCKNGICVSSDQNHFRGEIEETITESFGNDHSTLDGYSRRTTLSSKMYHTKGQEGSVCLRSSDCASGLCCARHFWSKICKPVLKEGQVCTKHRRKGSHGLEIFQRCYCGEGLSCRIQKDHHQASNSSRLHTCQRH

[20] = test system: Inhibin beta A chain (activin A); assay: INHBA (activin A) binders on microarrays, primary screen, biochemical, small-molecule microarray, 635 nm fluorescence scan (AID 1107); conditions: small-molecule microarray binding, higher = more signal;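 note: mouse activin A protein probed at 4.33 µg/mL on printed slides; score merges bound-protein fluorescence near 667 nm with spot signal-to-noise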

O=C(NC1CC1)[C@@H]1c2ccccc2C(=O)N(Cc2ccc(OC(F)(F)F)cc2)[C@H]1c1ccc(CO)cc1
composite z-score [1]: 0.696
z-score [2]: -0.112 (inactive)
z-score [3]: -0.636 (inactive)
z-score [4]: -1.51 (inactive)
composite z-score [5]: 1.76
z-score [6]: 0.577 (inactive)
composite z-score [7]: -0.0943
composite z-score [8]: 0.818
composite z-score [9]: 0.377
composite z-score [10]: -0.0679
composite z-score [11]: 0.572
composite z-score [12]: -0.082
composite z-score [13]: 0.111
z-score [14]: -0.599 (inactive)
composite z-score [15]: 0.567
composite z-score [16]: -0.589
composite z-score [17]: 0.0972
composite z-score [18]: 0.301
composite z-score [19]: 0.864
composite z-score [20]: 0.301

CC(C)c1nc2cc(Br)ccc2c(=O)o1
composite z-score [1]: -0.0152
z-score [2]: -0.0363 (inactive)
z-score [3]: 0.347 (inactive)
z-score [4]: -0.26 (inactive)
composite z-score [5]: 2.97
z-score [6]: 0.501 (inactive)
composite z-score [7]: -0.0823
composite z-score [8]: 0.0534
composite z-score [9]: 0.567
composite z-score [10]: -0.0535
composite z-score [11]: 0.338
composite z-score [12]: 0.444
composite z-score [13]: -0.123
z-score [14]: 1.44 (inactive)
composite z-score [15]: 0.755
composite z-score [16]: 1.02
composite z-score [17]: 0.397
composite z-score [18]: 0.523
composite z-score [19]: 0.359
composite z-score [20]: -0.585

CN(C)C(=O)[C@]1(Cc2ccccc2)N=C(c2ccc(OCCCO)cc2)O[C@@H]1c1ccccc1CN=[N+]=[N-]
composite z-score [1]: 1.53
z-score [2]: -1.8 (inactive)
z-score [3]: -0.531 (inactive)
z-score [4]: -0.293 (inactive)
composite z-score [5]: 3.15
z-score [6]: 0.702 (inactive)
composite z-score [7]: -0.0153
composite z-score [8]: 0.605
composite z-score [9]: 1.07
composite z-score [10]: 0.0176
composite z-score [11]: 0.978
composite z-score [12]: 0.143
composite z-score [13]: 0.591
z-score [14]: -0.741 (inactive)
composite z-score [15]: 1.23
composite z-score [16]: 1.33
composite z-score [17]: 0.0699
composite z-score [18]: 0.741
composite z-score [19]: -0.124
composite z-score [20]: 0.406

C=CCOC(=O)[C@@H]1[C@H]2C(=O)O[C@H](c3ccccc3)[C@H](c3ccccc3)N2[C@H](c2ccc(OCCOC(=O)[C@H]3C[C@H]4C(=O)NCC(=O)N4[C@H]3c3cccc(OCCO)c3)cc2)[C@@]12C(=O)Nc1ccc(I)cc12
composite z-score [1]: 1.54
z-score [2]: 0.787 (inactive)
z-score [3]: 1.44 (inactive)
z-score [4]: 3.6 (inactive)
composite z-score [5]: 2.7
z-score [6]: 0.002 (inactive)
composite z-score [7]: -0.0809
composite z-score [8]: 0.963
composite z-score [9]: 1.1
composite z-score [10]: 0.0712
composite z-score [11]: 1.53
composite z-score [12]: 0.512
composite z-score [13]: 0.494
z-score [14]: 0.789 (inactive)
composite z-score [15]: 0.742
composite z-score [16]: 1.36
composite z-score [17]: 0.725
composite z-score [18]: 1.23
composite z-score [19]: 1.11
composite z-score [20]: 0.118

CC(C)(C)N1CC=CC23O[C@@H]4C=CCOC(=O)[C@@H]4[C@H]2C(=O)N(CCO)[C@@H]3C1=O (stereo not given in full)
composite z-score [1]: 0.717
z-score [2]: 0.573 (inactive)
z-score [3]: -0.0445 (inactive)
z-score [4]: 0.514 (inactive)
composite z-score [5]: 1.34
z-score [6]: -0.594 (inactive)
composite z-score [7]: -0.284
composite z-score [8]: -1.6
composite z-score [9]: -0.337
composite z-score [10]: -0.205
composite z-score [11]: 1.75
composite z-score [12]: -0.243
composite z-score [13]: 0.375
z-score [14]: -0.273 (inactive)
composite z-score [15]: -1.05
composite z-score [16]: -1.14
composite z-score [17]: -0.687
composite z-score [18]: -0.955
composite z-score [19]: -1.44
composite z-score [20]: -0.545

COc1ccc([Si](C)(C)[C@H]2[C@H](CCO)O[C@@]3(C(=O)N(Cc4cccc(N(C=O)c5ccccc5)c4)c4ccccc43)[C@@H]2C)cc1
composite z-score [1]: 1.56
z-score [2]: 1.08 (inactive)
z-score [3]: 0.604 (inactive)
z-score [4]: 10.6 (active)
composite z-score [5]: 2.91
z-score [6]: 2.01 (inactive)
composite z-score [7]: 0.0893
composite z-score [8]: 0.785
composite z-score [9]: 1.07
composite z-score [10]: 0.0004
composite z-score [11]: 1.14
composite z-score [12]: -0.305
composite z-score [13]: -0.777
z-score [14]: -1.53 (inactive)
composite z-score [15]: 1.33
composite z-score [16]: 1.29
composite z-score [17]: 0.406
composite z-score [18]: 1.08
composite z-score [19]: 0.469
composite z-score [20]: 0.013

CCCC=C(CCC)[C@@H](NC(=O)c1ccc(C(F)(F)F)cc1)c1ccc(C(F)(F)F)cc1
composite z-score [1]: 1.41
z-score [2]: 1.13 (inactive)
z-score [3]: 1.17 (inactive)
z-score [4]: 1.23 (inactive)
composite z-score [5]: 3.26
z-score [6]: -0.35 (inactive)
composite z-score [7]: 0.315
composite z-score [8]: -0.0005
composite z-score [9]: 1.11
composite z-score [10]: 0.208
composite z-score [11]: 0.654
composite z-score [12]: 0.73
composite z-score [13]: 1.09
z-score [14]: -3.17 (inactive)
composite z-score [15]: 0.793
composite z-score [16]: 1.13
composite z-score [17]: -0.254
composite z-score [18]: 0.468
composite z-score [19]: -0.906
composite z-score [20]: 0.932

CCC(CC)C(O)C1C=CC2C(=O)N(c3ccccc3)C(=O)C2N1Nc1ccccc1F (stereo not given)
composite z-score [1]: 0.203
z-score [2]: 0.175 (inactive)
z-score [3]: 0.44 (inactive)
z-score [4]: -0.0875 (inactive)
composite z-score [5]: 3.23
z-score [6]: -0.636 (inactive)
composite z-score [7]: 0.172
composite z-score [8]: -0.19
composite z-score [9]: 0.78
composite z-score [10]: -0.04
composite z-score [11]: 1.17
composite z-score [12]: 0.373
composite z-score [13]: 0.481
z-score [14]: -0.115 (inactive)
composite z-score [15]: 0.412
composite z-score [16]: 0.554
composite z-score [17]: 0.0005
composite z-score [18]: 0.226
composite z-score [19]: -0.445
composite z-score [20]: 0.704

CCCCC(=C=CC[C@H](O)c1ccc(CO)o1)CCO
composite z-score [1]: 1.49
z-score [2]: 0.978 (inactive)
z-score [3]: -1.17 (inactive)
z-score [4]: -0.0978 (inactive)
composite z-score [5]: 1.59
z-score [6]: -0.14 (inactive)
composite z-score [7]: -0.258
composite z-score [8]: 1.31
composite z-score [9]: 0.683
composite z-score [10]: -0.0041
composite z-score [11]: 1.17
composite z-score [12]: -0.0027
composite z-score [13]: -0.485
z-score [14]: 0.263 (inactive)
composite z-score [15]: 0.738
composite z-score [16]: 0.514
composite z-score [17]: -0.0244
composite z-score [18]: 0.484
composite z-score [19]: -0.0878
composite z-score [20]: 0.839
